Results filed as inconclusive are left out. A number with no mark means an inactive call. Calls of active or inactive are those of the source. Calls come from the whole dose curve; as a rule, active = well fitted cell-killing curve with a large enough effect in the repeat runs; inconclusive = weak or mixed curves, or effect the other way; inactive = no such curve, though single readings can be large or run the other way.
Assay: qHTS assay to identify small molecule antagonists of the glucocorticoid receptor (GR) signaling pathway - cell viability counter screen (AID 720693); note: nearly all actives have a fitted effect of over 55% in size
Details: GR-bla HeLa viability, CellTiter-Glo luminescence, 18 h, with 5 nM dexamethasone present; series mostly up to 58.5 µM; viability change, negative = cytotoxic: at the top concentration
With `CCCCCCCCN(C)CCCCCCCC` the “viability change, negative = cytotoxic” value was -8.04% [at 78.9 µM].
In the case of `Oc1ccc2c(c1)OC[C@@H](N1CCC(O)(c3ccc(F)cc3)CC1)[C@H]2O`, the “viability change, negative = cytotoxic” value is reported as 12.7%.
With `CO[Si](OC)(OC)OC` the “viability change, negative = cytotoxic” value was -11.7%.
For `c1ccc2cnncc2c1`, the “viability change, negative = cytotoxic” value was -2.09%.
In the case of `CC(C)(C)OC(=O)N1C[C@@H](F)C[C@H]1C(=O)O`, the “viability change, negative = cytotoxic” value is reported as 12.4% [at 78.9 µM].
With `C=CCOc1nc(OCC=C)nc(OCC=C)n1` the “viability change, negative = cytotoxic” value was -3.33%.
For `CCn1cc(C(=O)O)c(=O)c2cc(F)c(N3CCN(C)CC3)cc21`, the “viability change, negative = cytotoxic” value was -1.39%.
In the case of `Cn1ccc2cc3c(cc21)CCN3C(=O)Nc1cccnc1`, the “viability change, negative = cytotoxic” value is reported as -1.82%.
For `CC(CCO)CCCC(C)(C)O` (stereo not drawn), the “viability change, negative = cytotoxic” value was 3.64%.
With `CC1=CCC2C(C1)C2(C)C` (stereo not drawn) the “viability change, negative = cytotoxic” value was 6.19%.
In the case of `CCC(=O)/C=C/c1ccc(OC)cc1`, the “viability change, negative = cytotoxic” value is reported as 8.03%.
With `C=CCSCC1Nc2cc(Cl)c(S(N)(=O)=O)cc2S(=O)(=O)N1` (stereo not drawn) the “viability change, negative = cytotoxic” value was -0.283%.
In the case of `CCN1CCCC(OC(=O)C(c2ccccc2)c2ccccc2)C1` (stereo not drawn), the “viability change, negative = cytotoxic” value is reported as 6.91% [at 27 µM].
For `C=C(C)C(=O)NCCCN(C)C`, the “viability change, negative = cytotoxic” value was 4.54%.
In the case of `C#CC(O)CCCCC` (stereo not drawn), the “viability change, negative = cytotoxic” value is reported as -6.53% [at 78.9 µM].
For `Nc1ccn(C2CO[C@H](CO)O2)c(=O)n1` (stereo partly drawn), the “viability change, negative = cytotoxic” value was -1.2%.
With `CC1CCN(CCCC(=O)c2ccc(F)cc2)CC1` the “viability change, negative = cytotoxic” value was 3.88%.
With `CCCCCCCCCCC1CO1` (stereo not drawn) the “viability change, negative = cytotoxic” value was 1.8%.
In the case of `NC(=O)c1ncn([C@@H]2O[C@H](CO)[C@@H](O)[C@H]2O)c1N`, the “viability change, negative = cytotoxic” value is reported as 7.47%.
With `O=C1C(CCS(=O)c2ccccc2)C(=O)N(c2ccccc2)N1c1ccccc1` (stereo not drawn) the “viability change, negative = cytotoxic” value was -0.361% [at 27 µM].
With `CCCCCCCCCCCCCCCCCCOCC(O)CO` (stereo not drawn) the “viability change, negative = cytotoxic” value was 0.302%.
For `COc1nc(C)nc(N)n1`, the “viability change, negative = cytotoxic” value was -3.89%.
In the case of `CCCOc1ccccc1-c1nc2n[nH]nc2c(=O)[nH]1`, the “viability change, negative = cytotoxic” value is reported as -1.35%.
With `CCC(C)(C)C1CCC(OC)CC1` (stereo not drawn) the “viability change, negative = cytotoxic” value was -15.8%.
For `CCOC(=O)Cn1c(=O)sc2cccc(Cl)c21`, the “viability change, negative = cytotoxic” value was 14.2%.
For `O=Cc1ccccc1[N+](=O)[O-]`, the “viability change, negative = cytotoxic” value was 5.57%.
In the case of `CC(C)=CC(=O)O`, the “viability change, negative = cytotoxic” value is reported as 6.87%.
With `Cc1onc(-c2ccccc2)c1-c1ccc(S(N)(=O)=O)cc1` the “viability change, negative = cytotoxic” value was 2.03%.

Assay: qHTS assay for identifying genotoxic compounds that show differential cytotoxicity against isogenic chicken DT40 cell lines with known DNA damage response pathways - wild type cell line (AID 743012); note: nearly all actives have a fitted effect of over 60% in size
Details: DT40 wild type chicken cells viability, CellTiter-Glo, 40 h; series mostly up to 68.4 µM; activity change, negative = cytotoxicity: at the top concentration
How it was run: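 Quantitative HTS on parental DT40 cells: 40 h compound treatment at 37 C/5% CO2, with viability then determined by CellTiter-Glo luminescence. Values serve as the DNA repair-proficient reference for differential cytotoxicity.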
In the case of `Cc1ccccc1Br`, the “activity change, negative = cytotoxicity” value is reported as -7.08%.
With `c1ccc(CCCc2ccccn2)cc1` the “activity change, negative = cytotoxicity” value was 9.87%.
In the case of `CCCCCCCCCCCl`, the “activity change, negative = cytotoxicity” value is reported as -0.263% [at 95 µM].

Assay: qHTS assay for identifying genotoxic compounds that show differential cytotoxicity against isogenic chicken DT40 cell lines with known DNA damage response pathways - Rev3 mutant cell line (AID 743014); note: nearly all actives have a fitted effect of over 55% in size; note: potency is the fitted concentration of half-maximal effect
Details: chicken DT40 Rev3-/- viability, CellTiter-Glo, 40 h; series mostly up to 68.4 µM; activity, negative = cytotoxicity: at the top concentration
In the case of `C1C2OC2C2C1C1CC2C2OC12` (stereo not drawn), the “activity, negative = cytotoxicity” value is reported as 0.561% [at 95 µM].
For `c1ccc2cnncc2c1`, the “activity, negative = cytotoxicity” value was 2.74%.
With `CC(C)(C)OC(=O)N1C[C@@H](F)C[C@H]1C(=O)O` the “activity, negative = cytotoxicity” value was -5.22% [at 95 µM].
With `Cc1ccccc1Br` the “activity, negative = cytotoxicity” value was -0.782%.
In the case of `Cn1ccc2cc3c(cc21)CCN3C(=O)Nc1cccnc1`, the Potency is reported as 13.3 µM (active).
In the case of `CC(CCO)CCCC(C)(C)O` (stereo not drawn), the Potency is reported as 48.6 µM (active).
With `c1ccc(CCCc2ccccn2)cc1` the “activity, negative = cytotoxicity” value was -13.9%.
For `N[C@@H](CS)C(=O)O`, the “activity, negative = cytotoxicity” value was 6.44% [at 95 µM].
With `C=C(C)C(=O)NCCCN(C)C` the “activity, negative = cytotoxicity” value was 15.1%.
With `C#CC(O)CCCCC` (stereo not drawn) the “activity, negative = cytotoxicity” value was 2.55% [at 95 µM].
In the case of `OCCN1C[C@H](O)[C@@H](O)[C@H](O)[C@H]1CO`, the “activity, negative = cytotoxicity” value is reported as 14.2%.
In the case of `CCCCCCCCC=O`, the “activity, negative = cytotoxicity” value is reported as 10%.
For `CCCCCCCCCCC1CO1` (stereo not drawn), the Potency was 68.6 µM (active).
With `CCCCCCCCCCCCCCCCCCOCC(O)CO` (stereo not drawn) the “activity, negative = cytotoxicity” value was 11.6%.
For `COc1nc(C)nc(N)n1`, the “activity, negative = cytotoxicity” value was -9.57%.
With `CCCCCCCCCCCl` the “activity, negative = cytotoxicity” value was 0.954% [at 95 µM].
With `Cc1onc(-c2ccccc2)c1-c1ccc(S(N)(=O)=O)cc1` the “activity, negative = cytotoxicity” value was -3.22%.

Reference: PubChem BioAssay (Tox21)
% is set by controls: 0 for no effect and ±100 for the full control effect.
